Experimental findings from PubChem BioAssay AID2685 (National Center for Advancing Translational Sciences (NCATS), 2010) are described below.

Screen size: about 320,000 compounds; about 2,100 (0.66%) were called active. Inconclusive results (about 53%) are left out. Calls come from the whole dose curve; as a rule, active = well fitted inhibition curve with a large enough effect in the signal ratio, with a control signal flat (not every such curve was filed as active); inconclusive = small, poorly fitted or top-dose-only effect, or effect the other way, or a change in a side signal; inactive = flat fitted curve, though single readings scatter; the % refers to the signal ratio. The entries come from a sample that favours actives as a whole.
Potency is the fitted concentration of half-maximal effect.

A short description of the test: qHTS Assay for Lipid Storage Modulators in Drosophila S3 Cells.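 For cell number change: cells counted by Cell Tracker Red CMTPX staining in the red channel.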 For lipid storage change, negative = inhibition: % is set by controls: 0 for no effect and ±100 for the full control effect. The following applies: BODIPY lipid droplet fluorescence, 18-24 h, cells fed with added oleic acid; cell number change: measured here: cell count max response; series mostly up to 46.1 µM; lipid storage change, negative = inhibition: at the top concentration. The procedure, abridged:
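Laser-scanning cytometry quantifies lipid droplet accumulation (500–530 nm total intensity; droplet/cell object ratio) in oleic acid-fed (400 uM added) Drosophila S3 cells treated with a concentration series. 20 uM Triacsin C defined 100% inhibition.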
On to `CCN(CC)CCNC(=S)Nc1ccc(Cl)cc1`, for which the “lipid storage change, negative = inhibition” value is 5.37% (inactive) and the cell number change was 1.74%.

For the compound `Cc1sc2nc(CN3CCOCC3)[nH]c(=O)c2c1-c1ccccc1`, the result was inactive and the cell number change amounted to -18.1%.

As for `O=[N+]([O-])c1ccc(-c2nc(-c3cccs3)c(-c3cccs3)[nH]2)cc1`, the Potency is 23.1 µM (active) and the cell number change was 7.44%. Turning to `Cc1ccc(-n2c(C)cc(/C=N/NC(=O)c3ccncc3)c2C)cc1C`, the call was inactive.

Regarding `Cc1cc(=O)oc(C)c1C(=O)N1CCN(c2ccc(F)cc2)CC1`, the Potency was 23.1 µM (active) and the cell number change is -3.9%. Take `O=C(NCc1csc2ccc(Cl)cc12)Nc1ccccc1`: the “lipid storage change, negative = inhibition” value is -4.18% (inactive) and the cell number change was -21.1%.

In the case of `O=C1CCCC(=O)N1c1ccc(N2CCN(c3ccccc3)CC2)c([N+](=O)[O-])c1`, the “lipid storage change, negative = inhibition” value was 6.96% (inactive) and the cell number change was determined as -1.18%. In the case of `Cc1c(C(=O)NCC2CCCO2)oc2ccc(S(=O)(=O)N3CCCC3)cc12` (centres undefined), the “lipid storage change, negative = inhibition” value is -9.13% (inactive) and the cell number change was -3.78%. Regarding `Cc1ccc(/C=C(\C#N)C(=O)NCc2ccco2)o1`, the “lipid storage change, negative = inhibition” value was 4.22% (inactive). In the case of `CN=C1S/C(=C\c2ccc(Sc3ccc(Cl)cc3)o2)C(=O)N1C`, the outcome was inactive. Take `Cc1ccc(NC(=O)CCN2C(=O)c3ccccc3C2=O)c(C)c1`: the “lipid storage change, negative = inhibition” value was -5.21% (inactive) and the cell number change was 5.45%. Take `O=C(Cc1ccccc1)Nc1nc2ccccc2s1`: the “lipid storage change, negative = inhibition” value is -4.4% (inactive) and the cell number change was -15.5%.

As for `CN(CC(=O)Nc1ccc(Cl)c(Cl)c1)C(=O)CNC(=O)Cc1ccccc1`, the “lipid storage change, negative = inhibition” value is 19% (inactive) and the cell number change is -4.02%. In the case of `O=C(O)C1CCCN1C(=O)OCc1ccccc1` (centres undefined), the “lipid storage change, negative = inhibition” value was -4.77% (inactive) and the cell number change amounted to 12.4%. `CC1(C)CC2CC(C)(CN2C(=O)COC(=O)c2ccc(Cl)c(N)c2)C1` (centres undefined): the “lipid storage change, negative = inhibition” value was -0.783% (inactive) and the cell number change stood at 7.11%. Turning to `COc1cccc(C(=O)NC(=S)Nc2cccnc2)c1`, the “lipid storage change, negative = inhibition” value is 1.88% (inactive) and the cell number change turned out to be -2.34%. As to `COc1ccc(-c2nc(CS(=O)(=O)CC(=O)NCc3cccc(OC)c3OC)c(C)o2)cc1`, the compound was called inactive and the cell number change is 10.4%. For the compound `COc1ccc(NC2CCCN(C(=O)CSc3ccccn3)C2)cc1OC` (centres undefined), the “lipid storage change, negative = inhibition” value was -17.1% (inactive) and the cell number change came out at -4.53%.

With `CC(=O)NC(c1ccccc1)c1c(O)ccc2ccccc12` (centres undefined), the result was inactive and the cell number change was 0.433%. As for `O=C(CN(C(=O)CCC(=O)Nc1ccccn1)c1ccc2c(c1)OCCO2)NCCc1ccccc1`, the “lipid storage change, negative = inhibition” value was 9.9% (inactive) and the cell number change is -14.1%. Regarding `CC(C)CC(=O)N1CCN(Cc2ccc(Cl)cc2)CC1`, the “lipid storage change, negative = inhibition” value is 10.9% (inactive) and the cell number change is 1.4%. With `COc1ccccc1N1CCN(C(=O)C(=O)c2cn(CC(=O)N3CCCCCC3)c3ccccc23)CC1`, the Potency is 11.6 µM (active) and the cell number change stood at -23.8%. The like results for `CC(C)(C)c1ccc(-n2ncc3c2CCCC3NC(=O)CCn2cncn2)cc1` (centres undefined) were, in that order, 3.66 µM (active) and -29.9%. As for `O=C(O)c1ccc(Sc2nnc(-c3cccc(Br)c3)o2)c([N+](=O)[O-])c1`, the Potency was 25.9 µM (active) and the cell number change came out at -23.6%.

As to `COc1ccc(OCC(=O)NCCc2c[nH]c3ccccc23)cc1`, the “lipid storage change, negative = inhibition” value is -6.71% (inactive) and the cell number change is -0.0954%. Turning to `CC(=O)NNC(=O)CCn1c2c(c3ccccc31)CCCC2`, the “lipid storage change, negative = inhibition” value was -7.9% (inactive) and the cell number change is 1.32%. Regarding `O=C(CN1C(=O)NC2(CCCC2)C1=O)Nc1cc(Cl)ccc1Oc1ccccc1`, the “lipid storage change, negative = inhibition” value is 23.3% (inactive) and the cell number change was 2.01%. For `CCn1c(C)c(C(C)=O)c(SC)nc1=S`, the Potency is 23.1 µM (active) and the cell number change is -9.08%. In the case of `O=C(O)c1cccc(Nc2ncnc3ccccc23)c1`, the Potency was 25.9 µM (active) and the cell number change is -4.45%.

On to `Cc1cccc(OCC(=O)O/N=C(\N)c2ccccn2)c1C`, for which the “lipid storage change, negative = inhibition” value is -9.68% (inactive) and the cell number change was -6.52%. Regarding `c1ccc(N2CC[N+]3(CCCC3)CC2)nc1`, the “lipid storage change, negative = inhibition” value was 3.09% (inactive) and the cell number change was 0.943%. On to `COc1ccc2oc(C(=O)OC(C)C(=O)N3CCC(C)CC3)c(C)c2c1` (centres undefined), for which the “lipid storage change, negative = inhibition” value is -4.24% (inactive) and the cell number change worked out at -13.1%. The like results for `O=C(CN1CCC(O)CC1)N1c2ccccc2C=Cc2ccccc21` were, in that order, -0.597% (inactive) and 5.26%. Turning to `CCCCOc1ccc(-c2nnc(-c3cc[n+](C)cc3)o2)cc1`, the compound was classed as inactive and the cell number change is 0.955%. As to `O=C1CCc2cc(S(=O)(=O)NC3CCCCC3)cc3c2N1CC3`, the outcome was “inactive [at 0.0737 µM]”. On to `NC(=O)CS(=O)(=O)c1ccc(Cl)cc1`, for which the “lipid storage change, negative = inhibition” value is -4.86% (inactive) and the cell number change is 0.328%.

In the case of `O=c1nc(/C=C/c2ccccc2C(F)(F)F)cc(C(F)(F)F)[nH]1`, the Potency is 0.517 µM (active) and the cell number change was -22.9%. In the case of `Cc1cc(OC(C)C(=O)NNC(=O)Nc2ccc(F)cc2F)cc(C)c1Cl` (centres undefined), the “lipid storage change, negative = inhibition” value was -7.22% (inactive) and the cell number change was 12.3%. As for `CC(=O)c1nn(-c2ccccc2)cc1C(=O)c1cccc(Br)c1`, the “lipid storage change, negative = inhibition” value is 18.9% (inactive) and the cell number change was determined as -13.3%. As to `COC(=O)c1ccc(Cc2ccc(C(=O)OC)o2)o1`, the “lipid storage change, negative = inhibition” value was 9.86% (inactive) and the cell number change came to 11%. The like results for `CCCCC(=O)NC(c1ccccc1OC)c1ccc2cccnc2c1O` (centres undefined) were, in that order, -21.7% (inactive) and -24%.

Regarding `COc1ccc(C(=O)/C=C/c2ccc(O)cc2)cc1`, the “lipid storage change, negative = inhibition” value is 1.73% (inactive) and the cell number change was -17.3%. `CCCc1nnc(NC(=O)CCS(=O)(=O)c2ccccc2)s1`: the Potency is 1.46 µM (active) and the cell number change was determined as 3.42%.

With `CCOC(=O)Cn1c(=O)c2c(nc3n2CCS3)n(C)c1=O`, the “lipid storage change, negative = inhibition” value is 11.5% (inactive) and the cell number change is 2.48%. For the compound `O=C(NCC(c1ccco1)N1CCOCC1)c1ccc(F)c(F)c1` (centres undefined), the “lipid storage change, negative = inhibition” value was 6.58% (inactive) and the cell number change is 3.3%.

Regarding `Cc1nc(N)nc(Nc2ccc(Cl)cc2)c1Br`, the call was inactive and the cell number change was 17.2%. As for `CCCC(C(=O)NCCC(C)C)N(Cc1ccc(OC)cc1)C(=O)c1snc(C(N)=O)c1N` (centres undefined), the “lipid storage change, negative = inhibition” value is -29.9% (inactive) and the cell number change was -7.72%. On to `CCOc1ccc(NC(=O)CSc2nc3ccccc3nc2N2CCOCC2)cc1`, for which the Potency is 20.6 µM (active) and the cell number change is -28%. As for `Oc1ccc(CNC2CCCCC2)cc1`, the “lipid storage change, negative = inhibition” value is 15.6% (inactive) and the cell number change is 0.0125%.
